About 3,300 (8.5%) of roughly 39,000 compounds were called active. The list comes from a sample in which actives are over-represented; it also holds similar structures and randomly drawn compounds.

This assay concerns HepG2. Briefly: cytotoxicity call (relative viability < 0.9). As to conditions: 10 µM.
As to `COc1ccc(NC(=O)Nc2ccc3c(c2)C(=O)N([C@H](C)CO)C[C@H](C)[C@@H](CN(C)S(=O)(=O)c2cccs2)OCCCC[C@H](C)O3)cc1`, the cytotoxicity call was “inactive”.

With `C[C@@H]1CCCCO[C@H](CN(C)S(=O)(=O)c2ccc(Cl)cc2)[C@H](C)CN([C@H](C)CO)C(=O)c2cc(NS(=O)(=O)c3cccs3)ccc2O1`, the cytotoxicity call was “inactive”. For the compound `Cc1ccc(S(=O)(=O)N(C)C[C@@H]2OCCCC[C@H](C)Oc3ccc(NS(=O)(=O)c4ccc(F)cc4)cc3C(=O)N([C@@H](C)CO)C[C@H]2C)cc1`, the cytotoxicity call was “active”.

As for `C=CCC[C@@H](Cc1ccc(F)cc1)C(=O)OC[C@@H](NC(=O)[C@H](CC=C)CC(=O)N(CCO)Cc1ccccc1)c1ccccc1`, the cytotoxicity call is “inactive”. Consider `C[C@@H]1CN([C@H](C)CO)C(=O)c2cccc(NC(=O)Nc3cccc4ccccc34)c2O[C@@H]1CN(C)C(=O)Nc1ccc(C(F)(F)F)cc1`, for which the cytotoxicity call was “active”. As to `COc1ccc(NC(=O)Nc2ccc3c(c2)C(=O)N([C@H](C)CO)C[C@H](C)[C@H](CN(C)Cc2ccc(C(=O)Nc4ccccc4N)cc2)O3)cc1`, the cytotoxicity call is “inactive”. As to `NCC[C@H]1CC[C@@H](NC(=O)C2CCCC2)[C@@H](CO)O1`, the cytotoxicity call is “inactive”. With `Cc1ccc2nc(-c3ccc(/N=C\c4ccc[nH]4)cc3)sc2c1`, the cytotoxicity call is “active”. On to `C=CC(=O)Nc1cccc(C)c1Nc1ncc2cc(-c3c(Cl)c(OC)cc(OC)c3Cl)ccc2n1`, for which the cytotoxicity call was “active”. The same measure for `Cc1ccc(S(=O)(=O)Nc2ccc3c(c2)CC(=O)N([C@H](C)CO)C[C@@H](C)[C@H](CN(C)Cc2ccc(C(F)(F)F)cc2)O3)cc1`: “inactive”; for `C[C@H]1CN([C@@H](C)CO)C(=O)Cc2cc(NS(=O)(=O)c3ccc(F)cc3)ccc2O[C@@H]1CN(C)Cc1ccc(Cl)c(Cl)c1`: “active”; for `C[C@@H]1CN([C@@H](C)CO)C(=O)CCCn2cc(nn2)CO[C@H]1CN(C)S(=O)(=O)c1ccc2c(c1)OCCCO2`: “inactive”. For the compound `C[C@H]1CN([C@@H](C)CO)C(=O)c2cc(NC(=O)Nc3ccc(F)cc3)ccc2O[C@@H]1CN(C)Cc1ccc(Cl)c(Cl)c1`, the cytotoxicity call is “inactive”. For `COc1ccc(S(=O)(=O)Nc2ccc3c(c2)C(=O)N([C@H](C)CO)C[C@H](C)[C@H](CN(C)C(=O)CCC(F)(F)F)OCCCC[C@@H](C)O3)cc1`, the cytotoxicity call was “inactive”. As for `C[C@@H]1CN([C@@H](C)CO)C(=O)c2cc(NC(=O)Cc3cn(C)c4ccccc34)ccc2O[C@H]1CN(C)CC1CCCCC1`, the cytotoxicity call was “inactive”.

Take `N[C@H](CO)COCc1ccccc1`: the cytotoxicity call is “inactive”. The entry for `O=C(CCc1ccc(O)cc1)c1c(O)c([C@@H]2O[C@H](CO)[C@@H](O)[C@H](O)[C@H]2O)c(O)c([C@@H]2O[C@H](CO)[C@@H](O)[C@H](O)[C@H]2O)c1O` is “inactive”.

Regarding `COc1ccc(NC(=O)Nc2cccc3c2O[C@H](CN(C)Cc2ccc(C(F)(F)F)cc2)[C@H](C)CN([C@@H](C)CO)C3=O)cc1`, the cytotoxicity call was “inactive”. Turning to `C[C@@H]1C(=O)O[C@@H]2C[C@@](C)(O)[C@H]3C[C@H]4O[C@@]4(C)[C@@]3(O)C(=O)[C@@H]12`, the cytotoxicity call is “inactive”. The entry for `C[C@H]1CN([C@@H](C)CO)C(=O)c2cccc(NS(=O)(=O)c3ccc(F)cc3)c2O[C@@H]1CN(C)S(=O)(=O)c1cccs1` is “inactive”; for `Cl.Cl.NCCNCCNCCN` it is “inactive”; for `O=C(CN1CCOCC1)NCC[C@H]1CC[C@H](NS(=O)(=O)c2ccc(Cl)cc2)[C@H](CO)O1` it is “inactive”. Take `COc1ccc(CN(C)C[C@H]2OCCCC[C@H](C)Oc3ccc(NS(=O)(=O)c4ccc(OC)cc4)cc3C(=O)N([C@H](C)CO)C[C@H]2C)cc1`: the cytotoxicity call was “inactive”. For the compound `COc1cc2c(cc1-c1coc3c4c(c(OC)cc3c1=O)OC(C)(C)CC4)OCO2`, the cytotoxicity call was “inactive”.

For the compound `Cn1c(=O)[nH]c(=O)c2c1ncn2CCNCc1ccco1`, the cytotoxicity call is “inactive”. The same measure for `CC(C)(C)OC(=O)C[C@@H]1CC=CC[C@@H](CC(=O)NCCO)C(=O)N[C@@H](Cc2c[nH]c3ccccc23)COC1=O`: “inactive”. The same measure for `C[C@@H]1CCCCO[C@@H](CN(C)C(=O)C2CCCCC2)[C@@H](C)CN([C@H](C)CO)C(=O)c2cc(NC(=O)Nc3ccc(F)cc3)ccc2O1`: “inactive”; for `COc1ccccc1N1CCN(CC(O)COc2cccc3ccccc23)CC1` (stereo not given): “active”; for `C[C@H](CO)N1C[C@H](C)[C@@H](CN(C)C(=O)Nc2ccc(C(F)(F)F)cc2)Oc2c(NC(=O)Nc3ccc(C(F)(F)F)cc3)cccc2C1=O`: “active”. `C[C@H]1CN([C@@H](C)CO)C(=O)c2cccc(NC(=O)Nc3cccc4ccccc34)c2O[C@H]1CN(C)C(=O)Nc1ccc(C(F)(F)F)cc1`: the cytotoxicity call is “active”. The entry for `COc1ccc([Si](C)(C)[C@H]2[C@H](CC(=O)N3CCC[C@H]3CO)O[C@@]3(C(=O)N(Cc4cccc(N5C(=O)COc6ccccc65)c4)c4ccccc43)[C@@H]2C)cc1` is “inactive”; for `C[C@H](NC(=O)C[C@@H]1C[C@@H]2c3cc(NC(=O)Nc4ccc(C(F)(F)F)cc4)ccc3O[C@@H]2[C@H](CO)O1)c1ccccc1` it is “inactive”. Consider `O=C(N[C@H]1CCS(=O)(=O)C1)N1CCCCC1`, for which the cytotoxicity call is “inactive”.

Turning to `C[N+](C)(C)CCCC[C@@H]1NC(=O)[C@@H]2C[C@H](C(=O)NCCCCCCNC(=O)CS)[C@H](c3ccc(O)cc3)N2C1=O`, the cytotoxicity call was “inactive”. As for `C[C@@H]1CN([C@H](C)CO)C(=O)c2c(c3ccccc3n2C)-c2ccccc2CO[C@@H]1CN(C)Cc1ccc2c(c1)OCCN2C`, the cytotoxicity call was “active”. Regarding `COc1ccc(CN(C)C[C@@H]2OCCCC[C@H](C)Oc3ccc(NC(=O)Nc4ccc(C(F)(F)F)cc4)cc3C(=O)N([C@@H](C)CO)C[C@H]2C)cc1`, the cytotoxicity call is “active”. On to `C[C@@H]1CCCCO[C@@H](CN(C)Cc2ccc(C(=O)O)cc2)[C@@H](C)CN([C@H](C)CO)C(=O)c2cc(NS(=O)(=O)c3ccc(F)cc3)ccc2O1`, for which the cytotoxicity call is “inactive”. Turning to `C[C@@H]1CN([C@H](C)CO)C(=O)c2cc(NS(=O)(=O)c3cccs3)ccc2O[C@@H](C)CCCCO[C@H]1CN(C)Cc1ccc(C(F)(F)F)cc1`, the cytotoxicity call was “active”. Consider `CC(=O)c1cccc(S(=O)(=O)N2[C@@H]3CC[C@@H](C3)[C@H]2c2nc3cccc(OCc4ccc(F)cc4)c3[nH]2)c1`, for which the cytotoxicity call was “inactive”. In the case of `C[C@@H]1CCCCO[C@@H](CN(C)Cc2ccncc2)[C@H](C)CN([C@@H](C)CO)C(=O)c2cc(NC(=O)CCCCCC(=O)Nc3ccccc3N)ccc2O1`, the cytotoxicity call is “inactive”.

In the case of `O=C(C[C@H]1CC[C@@H]2[C@H](COC[C@@H](O)CN2Cc2cc(F)ccc2F)O1)N[C@@H]1CCN(Cc2ccccc2)C1`, the cytotoxicity call was “active”.
